# Laboratory results: PubChem BioAssay AID1159580 (chemical genetic matrix, 2015)
# The campaign covered roughly 5,500 compounds. About 2,000 (36%) were called active. About 18% were inconclusive and are not listed. The list shows a part of the results. Values without a mark were called inactive. Rule as the data show it: active = normalized growth mostly below about 0.91 (no sharp cut-off); inconclusive = no clear call, values can overlap the other calls; inactive = mostly above about 0.92.
# Assay: chemical genetic growth profiling, strain panel (AID 1159580);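 also: tested at 20 µM; growth read once vehicle control cultures reached saturation at 30 °C; 1 = growth at the plate median or of vehicle wells; lower values mean less growth of the strain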
# Conditions: growth OD
structure (smiles),measurement,setting,value
C#C[C@]1(O)CCC2C3CCC4=CC(=O)CC[C@@H]4C3CC[C@@]21CC (stereo not given in full),normalized growth,"S. cerevisiae deletion strains, locus YJR066W, strain TOR1, active compounds read low",0.91
same,normalized growth,"S. cerevisiae deletion strains, locus YKL009W, strain mrt4, active compounds read low",0.96
same,normalized growth,"S. cerevisiae deletion strains, locus YKL068W, active compounds read low",0.999
same,normalized growth,"S. cerevisiae deletion strains, locus YKL085W, strain MDH1 (second series), active compounds read low",0.988
same,normalized growth,"S. cerevisiae deletion strains, locus YKL085W, strain MDH1, active compounds read low",0.988
same,normalized growth,"S. cerevisiae deletion strains, locus YKL160W, strain elf1, active compounds read low",0.988
same,normalized growth,"S. cerevisiae deletion strains, locus YKL190W, strain CNB1, active compounds read low",1.01
same,normalized growth,"S. cerevisiae deletion strains, locus YKR001C, strain vps1, active compounds read low",1
same,normalized growth,"S. cerevisiae deletion strains, locus YKR026C, strain gcn3, active compounds read low",1
same,normalized growth,"S. cerevisiae deletion strains, locus YKR091W, strain srl3, active compounds read low",0.993
same,normalized growth,"S. cerevisiae deletion strains, locus YLL001W, strain dnm1, active compounds read low",0.987
same,normalized growth,"S. cerevisiae deletion strains, locus YLL026W, active compounds read low",1
same,normalized growth,"S. cerevisiae deletion strains, locus YLL041C, strain sdh2, active compounds read low",0.99
same,normalized growth,"S. cerevisiae deletion strains, locus YLR027C, strain aat2, active compounds read low",0.989
same,normalized growth,"S. cerevisiae deletion strains, locus YLR039C, strain RIC1, active compounds read low",0.949
same,normalized growth,"S. cerevisiae deletion strains, locus YLR058C, strain SHM2, active compounds read low",0.998
same,normalized growth,"S. cerevisiae deletion strains, locus YLR102C, strain apc9, active compounds read low",0.992
same,normalized growth,"S. cerevisiae deletion strains, locus YLR113W, strain HOG1, active compounds read low",0.946
same,normalized growth,"S. cerevisiae deletion strains, locus YLR221C, strain rsa3, active compounds read low",0.997
same,normalized growth,"S. cerevisiae deletion strains, locus YLR258W, strain gsy2, active compounds read low",1
same,normalized growth,"S. cerevisiae deletion strains, locus YLR262C, strain YPT6 (second series), active compounds read low",0.829 (active)
same,normalized growth,"S. cerevisiae deletion strains, locus YLR262C, strain YPT6, active compounds read low",0.903
same,normalized growth,"S. cerevisiae deletion strains, locus YLR268W, strain sec22, active compounds read low",0.958
same,normalized growth,"S. cerevisiae deletion strains, locus YLR320W, strain mms22, active compounds read low",0.96
same,normalized growth,"S. cerevisiae deletion strains, locus YLR330W, strain CHS5, active compounds read low",0.991
same,normalized growth,"S. cerevisiae deletion strains, locus YLR342W, strain FKS1 (second series), active compounds read low",0.983
same,normalized growth,"S. cerevisiae deletion strains, locus YLR342W, strain FKS1, active compounds read low",0.985
same,normalized growth,"S. cerevisiae deletion strains, locus YLR357W, strain rsc2, active compounds read low",1.06
same,normalized growth,"S. cerevisiae deletion strains, locus YLR370C, strain arc18, active compounds read low",0.984
same,normalized growth,"S. cerevisiae deletion strains, locus YLR371W, strain rom2, active compounds read low",0.992
same,normalized growth,"S. cerevisiae deletion strains, locus YLR384C, strain iki3, active compounds read low",0.992
same,normalized growth,"S. cerevisiae deletion strains, locus YLR418C, strain cdc73, active compounds read low",1.03
same,normalized growth,"S. cerevisiae deletion strains, locus YML016C, strain PPZ1, active compounds read low",0.989
same,normalized growth,"S. cerevisiae deletion strains, locus YML032C, strain rad52, active compounds read low",0.977
same,normalized growth,"S. cerevisiae deletion strains, locus YML120C, strain ndi1, active compounds read low",1.01
same,normalized growth,"S. cerevisiae deletion strains, locus YML124C, strain tub3, active compounds read low",0.988
same,normalized growth,"S. cerevisiae deletion strains, locus YMR058W, strain fet3, active compounds read low",0.987
same,normalized growth,"S. cerevisiae deletion strains, locus YMR078C, strain ctf18, active compounds read low",0.989
same,normalized growth,"S. cerevisiae deletion strains, locus YMR125W, strain sto1, active compounds read low",1
same,normalized growth,"S. cerevisiae deletion strains, locus YMR129W, active compounds read low",0.983
same,normalized growth,"S. cerevisiae deletion strains, locus YMR205C, strain PFK2, active compounds read low",0.989
same,normalized growth,"S. cerevisiae deletion strains, locus YMR223W, strain ubp8, active compounds read low",0.987
same,normalized growth,"S. cerevisiae deletion strains, locus YMR231W, strain pep5, active compounds read low",0.999
same,normalized growth,"S. cerevisiae deletion strains, locus YMR307W, strain GAS1, active compounds read low",1.12
same,normalized growth,"S. cerevisiae deletion strains, locus YNL067W, strain RPL9B, active compounds read low",1.01
same,normalized growth,"S. cerevisiae deletion strains, locus YNL071W, strain lat1, active compounds read low",0.992
same,normalized growth,"S. cerevisiae deletion strains, locus YNL128W, strain TEP1, active compounds read low",0.988
same,normalized growth,"S. cerevisiae deletion strains, locus YNL153C, strain GIM3, active compounds read low",1.01
same,normalized growth,"S. cerevisiae deletion strains, locus YNL183C, strain NPR1, active compounds read low",0.922
same,normalized growth,"S. cerevisiae deletion strains, locus YNL209W, strain ssb2, active compounds read low",0.993
same,normalized growth,"S. cerevisiae deletion strains, locus YNL233W, strain BNI4, active compounds read low",0.992
same,normalized growth,"S. cerevisiae deletion strains, locus YNL248C, strain rpa49, active compounds read low",1
same,normalized growth,"S. cerevisiae deletion strains, locus YNL250W, strain rad50, active compounds read low",0.988
same,normalized growth,"S. cerevisiae deletion strains, locus YNL271C, strain bni1, active compounds read low",0.982
same,normalized growth,"S. cerevisiae deletion strains, locus YNL298W, strain CLA4, active compounds read low",0.961
same,normalized growth,"S. cerevisiae deletion strains, locus YNL307C, strain MCK1, active compounds read low",0.98
same,normalized growth,"S. cerevisiae deletion strains, locus YNL322C, strain KRE1 (second series), active compounds read low",1
same,normalized growth,"S. cerevisiae deletion strains, locus YNR049C, strain mso1, active compounds read low",1
same,normalized growth,"S. cerevisiae deletion strains, locus YNR052C, strain pop2, active compounds read low",0.964
same,normalized growth,"S. cerevisiae deletion strains, locus YOL006C, strain TOP1, active compounds read low",1.03
same,normalized growth,"S. cerevisiae deletion strains, locus YOL012C, strain htz1",1.51
same,normalized growth,"S. cerevisiae deletion strains, locus YOL147C, strain pex11, active compounds read low",0.994
same,normalized growth,"S. cerevisiae deletion strains, locus YOR001W, strain rrp6, active compounds read low",0.967
same,normalized growth,"S. cerevisiae deletion strains, locus YOR061W, strain CKA2, active compounds read low",0.983
same,normalized growth,"S. cerevisiae deletion strains, locus YOR069W, strain VPS5, active compounds read low",0.991
same,normalized growth,"S. cerevisiae deletion strains, locus YOR070C, strain gyp1, active compounds read low",0.995
same,normalized growth,"S. cerevisiae deletion strains, locus YOR080W, strain dia2, active compounds read low",0.996
same,normalized growth,"S. cerevisiae deletion strains, locus YOR083W, strain WHI5, active compounds read low",0.997
same,normalized growth,"S. cerevisiae deletion strains, locus YOR106W, strain vam3, active compounds read low",0.997
same,normalized growth,"S. cerevisiae deletion strains, locus YOR136W, strain idh2, active compounds read low",0.991
same,normalized growth,"S. cerevisiae deletion strains, locus YOR144C, strain elg1, active compounds read low",0.994
same,normalized growth,"S. cerevisiae deletion strains, locus YOR184W, strain ser1, active compounds read low",0.912
same,normalized growth,"S. cerevisiae deletion strains, locus YOR231W, strain MKK1, active compounds read low",0.983
same,normalized growth,"S. cerevisiae deletion strains, locus YOR265W, strain rbl2, active compounds read low",1
same,normalized growth,"S. cerevisiae deletion strains, locus YOR270C, strain vph1, active compounds read low",0.957
same,normalized growth,"S. cerevisiae deletion strains, locus YOR290C, strain snf2, active compounds read low",0.98
same,normalized growth,"S. cerevisiae deletion strains, locus YOR316C, strain cot1, active compounds read low",0.989
same,normalized growth,"S. cerevisiae deletion strains, locus YPL051W, strain arl3, active compounds read low",0.979
same,normalized growth,"S. cerevisiae deletion strains, locus YPL055C, strain LGE1, active compounds read low",1.04
same,normalized growth,"S. cerevisiae deletion strains, locus YPL078C, strain atp4, active compounds read low",0.996
same,normalized growth,"S. cerevisiae deletion strains, locus YPL106C, strain sse1, active compounds read low",1.06
same,normalized growth,"S. cerevisiae deletion strains, locus YPL240C, strain hsp82, active compounds read low",1
same,normalized growth,"S. cerevisiae deletion strains, locus YPL241C, strain CIN2, active compounds read low",1
same,normalized growth,"S. cerevisiae deletion strains, locus YPL256C, strain CLN2, active compounds read low",0.963
same,normalized growth,"S. cerevisiae deletion strains, locus YPR119W, strain clb2, active compounds read low",1
same,normalized growth,"S. cerevisiae deletion strains, locus YPR141C, strain kar3, active compounds read low",0.983
same,normalized growth,"S. cerevisiae deletion strains, locus YPR163C, strain tif3, active compounds read low",0.99
same,normalized growth,"S. cerevisiae deletion strains, locus YPR167C, strain met16, active compounds read low",0.988
same,normalized growth,"S. cerevisiae deletion strains, strain wtn01, active compounds read low",0.973
same,normalized growth,"S. cerevisiae strains, strain wild type, active compounds read low",1.02
